Assay results as given in PubChem BioAssay (NCI).
“And” between values parts separate entries of the source, which are not always exact repeats. Identical values can stand only once. About 79,000 compounds went through this panel and 15% of them were active in at least one assay; those are over-represented in the sample as a whole. Rule as the data show it: active = growth inhibition above about 70%; inactive = the rest.

Assays:
[1] = NCI Yeast Anticancer Drug Screen. Data for the rad50 strain (AID 155);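 also: 0% = growth of vehicle-only cultures of the same strain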; conditions: S. cerevisiae rad50 strain growth inhibition; at 50.0 µM; active compounds read high
Method in brief: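 Cells are treated with compound, grown, and their growth is then scored against vehicle-only cultures of the same repair-deficient yeast strain.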

[2] = NCI Yeast Anticancer Drug Screen. Data for the mec2-1 strain (AID 157); conditions: S. cerevisiae mec2-1 strain, at 50.0 µM, active compounds read high
Method in brief: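 Strain: mec2-1 (DNA repair/cell cycle alteration). Compound exposure, then growth measured; inhibition expressed relative to vehicle.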

[3] = NCI Yeast Anticancer Drug Screen. Data for the sgs1 mgt1 strain (AID 161);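 also: 0% = growth of cultures given vehicle only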; conditions: S. cerevisiae sgs1 mgt1 strain, at 50.0 µM, active compounds read high
Method in brief: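 Inhibition of yeast growth, normalised to vehicle-treated controls, is reported for a strain bearing genetic alterations in DNA damage repair.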

[4] = NCI Yeast Anticancer Drug Screen. Data for the cln2 rad14 strain (AID 165);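 also: 0% = growth equal to vehicle treated cultures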; conditions: S. cerevisiae cln2 rad14 strain, at 50.0 µM, active compounds read high
Method in brief: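 Compounds are applied to the cln2 rad14 yeast strain, and growth is then compared with that of vehicle-treated cultures to give inhibition.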

[5] = NCI Yeast Anticancer Drug Screen. Data for the bub3 strain (AID 167); conditions: S. cerevisiae bub3 mutant strain, at 50.0 µM, active compounds read high
Method in brief: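 Part of a panel of yeast mutants defective in DNA damage repair or cell cycle regulation. Each strain is grown with compound, and inhibition is calculated relative to solvent-treated cultures.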

[6] = NCI Yeast Anticancer Drug Screen. Data for the mlh1 rad18 strain (AID 175); conditions: S. cerevisiae mlh1 rad18 strain growth inhibition; at 50.0 µM; active compounds read high
Method in brief: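 Read-out is yeast growth inhibition, calculated against vehicle-only controls. The compound was applied to a strain engineered with DNA damage repair alterations.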

Measured: growth inhibition

NC(=S)c1cc(N(CCCl)CCCl)c([N+](=O)[O-])cc1[N+](=O)[O-]
inactive: [1] 22.4% | [2] -0.25% | [3] 8.85% | [4] 8.85% | [5] -11.6% | [6] -22.5%

CCC(=O)C1(c2ccccc2)CCN(C)CC1
inactive: [1] -20.7% | [2] -35.7% | [3] 12.8% | [4] -16.5% | [5] -12.9% | [6] 6.7%

COc1cc(C(c2c(O)c3ccccc3oc2=O)c2c(O)c3ccccc3oc2=O)cc(OC)c1OC
inactive: [1] -2.1% | [2] -8.15% | [3] -10.2% | [4] 0.9% | [5] -11.7% | [6] -2.85%

CN1CCC2CCCCN2CC1=O (configuration not stated)
inactive: [1] -4.15% | [2] 0.45% | [3] -1% | [4] -4.35% | [5] -12% | [6] -4%

CC(C)=CC(=O)N(C)C1C2CN3CCC(O2)C13 (configuration not stated)
inactive: [1] 7.3% | [2] 14.6% | [3] 14.1% | [4] 43.9% | [5] 29.9% | [6] 21.6%

CC(=O)OC1OC(CS[As](C)CCO)C(OC(C)=O)C(OC(C)=O)C1OC(C)=O (configuration not stated)
inactive: [1] 12.8% | [2] -16.9% | [3] -15.3% | [4] -8% | [5] -0.85% | [6] -9.55%

O=C(Cc1ccccc1)Nc1ccc(Cl)cc1C(=O)c1ccccc1
inactive: [1] 1.95% | [2] 44.2% | [3] 40.1% | [4] -18.3% | [5] 23.1% | [6] 36.7%

Cc1nn(C)pc1P(C)(=S)n1nc(N(C)C)np1 (configuration not stated)
inactive: [1] -2.65% | [2] -19.1% | [3] 0.65% | [4] 0.2% | [5] -7.55% | [6] -7.75%

C/C=C/C=C\C=C/C(O)CC(OP(=O)(O)O)C(C)(O)/C=C/C1CC=CC(=O)O1 (configuration not stated)
inactive: [1] -9.75% | [2] -52% | [3] -20.4% | [4] 8.65% | [5] -3.35% | [6] -44.2%

N#CCCCCCBr
inactive: [1] 1.05% | [2] -19.1% | [3] 23% | [4] 10.8% | [5] 17.9% | [6] 19.4%

[NH-]C(CCC(N)=O)C(=O)O.[NH-]C(CCC(N)=O)C(=O)O.[Zn+2] (configuration not stated)
inactive: [1] -23.1% | [2] -22.9% | [3] -27.1% | [4] 13.3% | [5] -26.6% | [6] -38.2%

COc1ccc2c(c1O)[C@@]13C=C(O)C(=O)C=C1[C@@H](C2)N(C)CC3
inactive: [1] 40% | [2] 4.6% | [3] 11.6% | [4] 23.6% | [5] -2.6% | [6] -47.9%

Cc1ccc2n[se]nc2c1
inactive: [1] 11.6% | [2] -15.4% | [3] -16.8% | [4] -0.3% | [5] -15.1% | [6] -8.15%

O=C1C(=O)c2ccccc2-c2ccccc21
inactive: [1] 36.6% and 34.6% | [2] 31.1% and 18.2% | [3] 32.8% and 25.5% | [4] -6.65% and -35.9% | [5] 25.9% and 30.6% | [6] 5.35% and 9.6%

O=C1NC(=S)NC(=O)C1=CC1CC1
inactive: [1] 22.6% | [2] 13.8% | [3] 17.4% | [4] 19.6% | [5] 9.2% | [6] 29.6%

CC(N)Cc1ccc(Cl)cc1 (configuration not stated)
inactive: [1] 14.5% | [2] -0.3% | [3] 1.9% | [4] -15.6% | [5] -14.9% | [6] 3.6%

ClCCCCCCCCCCCl
inactive: [1] 10.9% | [2] -2.55% | [3] -13.2% | [4] -11.8% | [5] -15.2% | [6] -8.8%
